D1 antag: blocks dopamine activation of the human D1 receptor; P21728; activity change, negative = inhibition, % at 10 µM; HEK293 TREx D1 cells, calcium flux, dopamine EC80; active compounds read low; 360,000 tested, 3.2% active; in the data active = activity change below about -30%
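HEK293 T-REx cells expressing inducible, force-coupled D1 receptor; no-wash Ca dye, 30–90 min RT. Cmpd → 180 s read at 1 Hz → EC80 DA → 180 s read.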
D1 ag: activates the human D1 dopamine receptor; P21728; HEK293 T-REx D1 cells, calcium flux, agonist mode; activation, % at 2 µM; 360,000 tested, 1% active
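Agonism was scored from calcium flux recorded over 180 s (1 read/s) after pintool compound addition, following a 10-cycle baseline. Cells were inducible force-coupled HEK293 TREx D1, plated overnight at 30 C and loaded with no-wash calcium dye.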
D1 PAM: enhances dopamine response at the human D1 receptor | P21728 | potentiation, % at 10 µM | AID 504651 | HEK293 TREx D1 cells, calcium flux, dopamine EC20 potentiation | 360,000 tested, 0.036% active; in the data active = potentiation above about 30%
TRHR agonist: activates the human TRH receptor; P34981; TRHR cells, calcium flux fluo-8, FDSS agonist mode; activation, % at 2 µM; 360,000 tested, 0.18% active; AID 493084
Target sequence (P34981 whole entry, looked up): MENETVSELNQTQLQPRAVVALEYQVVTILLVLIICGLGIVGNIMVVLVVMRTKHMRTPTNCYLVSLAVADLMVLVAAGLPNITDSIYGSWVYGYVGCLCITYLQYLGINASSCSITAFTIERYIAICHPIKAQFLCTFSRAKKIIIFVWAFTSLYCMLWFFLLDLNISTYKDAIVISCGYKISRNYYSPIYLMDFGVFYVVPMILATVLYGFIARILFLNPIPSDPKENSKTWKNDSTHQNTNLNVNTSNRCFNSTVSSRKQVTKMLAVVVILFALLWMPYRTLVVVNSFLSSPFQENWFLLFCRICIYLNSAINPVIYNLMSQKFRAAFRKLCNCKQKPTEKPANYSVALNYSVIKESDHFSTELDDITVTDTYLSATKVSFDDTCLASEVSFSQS
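Steps: seed TRHR cells overnight; add fluo-8 no-wash Ca dye, RT 30 min–1.5 h; record 10 s baseline; pin-transfer compounds; monitor fluorescence 1 cycle/s for the agonist window. Calcium increases flag candidate agonists.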
TRHR PAM: allosterically enhances the human TRH receptor; TRHR cells, fluo-8 calcium fluorescence, EC20 TRH enhancement; P34981; 360,000 tested, 0.66% active; AID 493056; enhancement, % at 2 µM; in the data active = enhancement above about 30%
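TRHR-expressing cells loaded with fluo-8 calcium dye were read kinetically (ex 480/em 530) during compound addition, then stimulated with an EC20 of TRH (10 nM final). Enhancement of the Gq-mediated intracellular calcium response was scored.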
Large screens that a line does not name were inactive; ! = not active in a repeat. A selection: hits, their analogues and other compounds. The true share with any hit is near 4.7%. Rule as the data show it, unless noted: active = activation above about 30%; inactive = the rest.

Cc1ccc(C)c(NC(=O)Cn2nc(C)c3nn(-c4ccc(Cl)cc4)c(C)c3c2=O)c1	none
CC1CCN(c2ccc3c(c2)S(=O)(=O)c2cccc(C(=O)NCc4cccc(F)c4)c2C3=O)CC1	D1 ag 188, TRHR agonist 53
Cn1c(C(=O)O)c(CC(=O)Nc2ccc(F)cc2F)c2ccccc21	D1 antag -50.4
Cc1cc(C)cc(NC(=O)c2nnn(Cc3cc(C)ccc3C)c2N)c1	D1 antag -44
CC(=O)c1c(C(C)=O)c(C)n(NC(=O)c2ccccc2Cl)c1C	D1 antag -49
CCSc1nnc(NC(=O)Cc2cccc(OC)c2)s1	none
COc1ccc(Cn2c(CO)cnc2SCC(=O)Nc2cccc(NC(C)=O)c2)cc1	TRHR PAM 32
CCn1c(=O)c(C(=O)NNC(=O)c2ccccc2F)c(O)c2ccccc21	D1 antag -42, D1 ag 83, TRHR agonist 43
O=S(=O)(c1ccc2c(c1)OCCO2)N1CCN(S(=O)(=O)c2ccc3nc(Cl)c(Cl)nc3c2)CC1	none
CC(CC(=O)N1CCN(c2cccc(Cl)c2)CC1)S(=O)(=O)c1ccc2c(c1)NC(=O)CO2 (stereo not given)	none
O=C(Nn1cnc2ccccc2c1=O)C1CCCCC1	D1 antag -30.4
O=C(CN1CCN(S(=O)(=O)N2CCCCC2)CC1)Nc1cc(Cl)cc(Cl)c1	none
CCN(CCCC(=O)c1ccc(F)cc1)CCc1ccccc1	D1 antag -36
O=C(Nc1nc2ccc(F)cc2s1)c1nc(S(=O)(=O)Cc2ccccc2F)ncc1Cl	D1 antag -34
COC(=O)CN1C(=O)CSc2ccc(S(=O)(=O)Nc3ccc(C(C)=O)cc3)cc21	none
O=c1[nH]cnc2scc(C3COc4ccccc4O3)c12 (stereo not given)	D1 ag 47
O=C(O)c1ccc(Cn2nnc3sc4c(c3c2=O)CCCC4)cc1	D1 antag -30
O=[N+]([O-])c1ccc(Sc2nc3ccccc3o2)c([N+](=O)[O-])c1	TRHR PAM 30.2
CCc1cccc(NC(=O)Nc2ccc3c(c2)N(C)C(=O)c2ccccc2S3)c1	D1 antag -39
CCN(CC)CCC(c1ccc(N(C)C)cc1)c1c(OC)cc(OC)c2c(-c3ccccc3)cc(=O)oc12 (stereo not given)	D1 antag -46.8, D1 ag 39.2
O=C1CC(c2nc3ccccc3[nH]2)CN1c1cccc(Cl)c1 (stereo not given)	none
COc1ccc(OC)c(S(=O)(=O)NCCc2sc(C)nc2C)c1	none
Cc1ccc2c(Sc3ccccc3)c(C(=O)NCc3ccccc3F)[nH]c2c1	D1 antag -43.9
O=C(O)CCCC(=O)Nc1ccc(Cl)cc1	D1 antag -54
O=C(Nc1cccc(-c2cn3ccccc3n2)c1)c1cc2ccccc2oc1=O	D1 antag -35
O=C(Nc1ccc2ncccc2c1)c1cccc(Br)c1	none
CCc1nn(CC(=O)NCCc2ccc(Cl)cc2)c(=O)c2cc3ccccc3n12	none
CSc1ccc(/C=C2\CCn3c2nc2cc(C(=O)O)ccc2c3=O)cc1	none
COc1ccccc1/C=c1\sc2nc(-c3ccccc3OC)nn2c1=O	D1 antag -36
O=c1[nH]c(=O)n(CCO)c2nnn(Cc3ccccc3)c12	D1 antag -31.2
Cc1cc(C(=O)NCc2ccccc2)c2c(C)nn(-c3cccc(Cl)c3C)c2n1	none
CCOC(=O)C(CCCOc1cccc(OC)c1)C(=O)OCC	D1 antag -34
CC(=O)c1cccc(NC(=O)c2sc3nc4n(c(=O)c3c2C)CCCC4)c1	none
Cn1c(=O)c2cc(C(=O)Nc3cccc(C#N)c3)sc2c2ccccc21	none
Cc1n[nH]c(=O)nc1NC1CCCCC1	D1 antag -44
COc1cccc(N2CCN(C(=O)c3cc(C)oc3C)CC2)c1	D1 antag -43
COc1ccc(CNC(=O)c2ccc3nc(CCc4ccccc4)oc3c2)c(OC)c1	D1 antag -42
O=C(CN1C(=O)COc2ccc(S(=O)(=O)N3CCOCC3)cc21)N1CCN(c2ccccc2F)CC1	TRHR PAM 33
O=C(O)c1ccc(NS(=O)(=O)c2ccc3c(c2)OCCO3)cc1	none (no result: D1 PAM)
Cc1nn(S(=O)(=O)c2cccs2)c(C)c1Sc1ccc([N+](=O)[O-])cc1	none
N#C/C(=C/c1ccc(Sc2nc3ccccc3[nH]2)o1)c1ccccc1F	D1 ag 39
CCN1CCN(Cc2cccc(Oc3ccc(Cl)cc3)c2)CC1	D1 antag -64.5
COc1ccc(-c2nnc(SCC(=O)Nc3ccc(C)c(C)c3)s2)cc1	none
Cc1ccc(OCC(=O)NNC(=O)c2ccc3c(=O)n4c(nc3c2)CCC4)cc1	none
Cc1nnc(SCc2cc(=O)[nH]c(/N=C(\N)Nc3ccccc3Sc3ccccc3)n2)s1	none
CC(C)C(NC(=O)c1ccccc1F)C(=O)OCC(=O)c1ccc(F)cc1 (stereo not given)	D1 antag -32
COc1ccc(NC(=O)CSc2nc3sc(C)cc3c(=O)n2C)cc1	D1 antag -34
COc1ccc(NS(=O)(=O)c2cc3c(cc2C)NC(=O)CO3)c(OC)c1	D1 antag -57.8!
CCCCn1c(=O)c(F)cn(Cc2ccc(OC)c([N+](=O)[O-])c2)c1=O	D1 ag 75
O=C(COc1ccc(F)cc1)NCCc1nc2ccccc2[nH]1	none
COC(=O)CS(=O)(=O)c1nc2ccccc2nc1N1CCCCC1	none
CC(=O)Nc1cnc(NC(=O)c2cccc(F)c2)cc1C	D1 antag -36.0
COc1ccc(NC(=O)CN(C)C(=O)c2cccc(-n3cccc3)c2)cc1	none
Cc1ccc(CC2CC(=O)N(CCc3ccc4c(c3)OCO4)C2=O)cc1 (stereo not given)	D1 antag -31
O=C1c2ccccc2S(=O)(=O)N1CC1CC(c2ccccc2)=NO1 (stereo not given)	D1 antag -33.6
C1=C(c2ccccc2)CCN(c2ncnc3nc[nH]c23)C1	D1 antag -65.7
COC(=O)c1ccc(CSc2nc3ccccc3[nH]2)o1	none
CCN(c1cccc(C)c1)S(=O)(=O)c1nnc(NC(=O)C2CCCCC2)s1	none
Cc1nc(SCC(=O)N(CC(C)C)C2CCS(=O)(=O)C2)c2c(C)c(C)sc2n1 (stereo not given)	none
Clc1ccc(N/N=C/c2cccnc2)cc1	none
CC(=O)c1cn(-c2ccc(Cl)cc2)c(=O)[nH]c1=O	D1 antag -32
Cc1ccc2c(=O)cc(C(=O)NCc3ccccc3)oc2c1C	none
C=CCn1c(SCCCCCC)nc(O)cc1=O	none
Cc1cc(=O)n2nc(N3CCCC(C(=O)NCCc4ccc(Cl)cc4)C3)sc2n1 (stereo not given)	D1 antag -35.4
